In all, about 5,500 compounds went through this assay and about 2,000 (36%) were called active. About 18% were inconclusive and are not listed. Rule as the data show it: active = normalized growth mostly below about 0.91 (no sharp cut-off); inconclusive = no clear call, values can overlap the other calls; inactive = mostly above about 0.92. Some of the results follow.
Assay: chemical genetic growth profiling, strain panel (AID 1159580);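 also: tested at 20 µM; growth read once vehicle control cultures reached saturation at 30 °C; 1 = growth at the plate median or of vehicle wells; lower values mean less growth of the strain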
Conditions: growth OD
[1] = S. cerevisiae deletion strains, locus YDL101C, strain DUN1, hits give low values
[2] = S. cerevisiae deletion strains, locus YHR030C, strain SLT2, hits give low values
[3] = S. cerevisiae deletion strains, locus YAL013W, strain DEP1, hits give low values
[4] = S. cerevisiae deletion strains, locus YBR229C, strain ROT2, hits give low values
[5] = S. cerevisiae deletion strains, locus YDL134C, strain PPH21, hits give low values
[6] = S. cerevisiae deletion strains, locus YDR150W, strain NUM1, hits give low values
[7] = S. cerevisiae deletion strains, locus YEL061C, strain CIN8, hits give low values
[8] = S. cerevisiae deletion strains, locus YGR078C, strain PAC10, hits give low values
[9] = S. cerevisiae deletion strains, locus YHR087W, strain rtc3, hits give low values
[10] = S. cerevisiae deletion strains, locus YJL187C, strain SWE1, hits give low values
[11] = S. cerevisiae deletion strains, locus YJR043C, strain POL32, hits give low values
[12] = S. cerevisiae deletion strains, locus YJR075W, strain HOC1, hits give low values
[13] = S. cerevisiae deletion strains, locus YKL190W, strain CNB1, hits give low values
[14] = S. cerevisiae deletion strains, locus YLR039C, strain RIC1, hits give low values
[15] = S. cerevisiae deletion strains, locus YLR058C, strain SHM2 (second series), hits give low values
[16] = S. cerevisiae deletion strains, locus YLR085C, strain ARP6, hits give low values
[17] = S. cerevisiae deletion strains, locus YLR262C, strain YPT6, hits give low values
[18] = S. cerevisiae deletion strains, locus YML094W, strain GIM5, hits give low values
[19] = S. cerevisiae deletion strains, locus YMR219W, strain ESC1, hits give low values
[20] = S. cerevisiae deletion strains, locus YMR263W, strain SAP30, hits give low values
[21] = S. cerevisiae deletion strains, locus YNL153C, strain GIM3, hits give low values
[22] = S. cerevisiae deletion strains, locus YNL298W, strain CLA4 (second series), hits give low values
[23] = S. cerevisiae deletion strains, locus YNL322C, strain KRE1, hits give low values
[24] = S. cerevisiae deletion strains, locus YNR030W, strain Alg12, hits give low values
[25] = S. cerevisiae deletion strains, locus YOL006C, strain TOP1, hits give low values
[26] = S. cerevisiae deletion strains, locus YPL055C, strain LGE1, hits give low values
[27] = S. cerevisiae deletion strains, locus YPL241C, strain CIN2, hits give low values
[28] = S. cerevisiae deletion strains, locus YPR135W, strain CTF4, hits give low values
[29] = S. cerevisiae strains, strain wild type, hits give low values
[30] = S. cerevisiae deletion strains, locus YGR229C, strain SMI1, hits give low values

Measured: normalized growth

S=C(NNC(=S)NC1CC2C=CC1C2)Nc1ccc(Br)c(Cl)c1 (configuration not stated)
inactive: S. cerevisiae deletion strains, locus YAR019C, strain CDC15, hits give low values 0.981 | S. cerevisiae deletion strains, locus YBL105C, strain PKC1, hits give low values 0.987 | S. cerevisiae deletion strains, locus YBR135W, strain CKS1, hits give low values 0.986 | S. cerevisiae deletion strains, locus YBR136W, strain MEC1, hits give low values 0.976 | S. cerevisiae deletion strains, locus YBR160W, strain CDC28, hits give low values 0.984 | S. cerevisiae deletion strains, locus YDL017W, strain CDC7, hits give low values 0.986 | S. cerevisiae deletion strains, locus YDL028C, strain MPS1, hits give low values 0.979 | [1] 0.989 | S. cerevisiae deletion strains, locus YDL108W, strain KIN28, hits give low values 0.989 | S. cerevisiae deletion strains, locus YDL132W, strain cdc53, hits give low values 0.987 | S. cerevisiae deletion strains, locus YDL214C, strain PRR2, hits give low values 0.948 | S. cerevisiae deletion strains, locus YDR052C, strain DBF4, hits give low values 0.994 | S. cerevisiae deletion strains, locus YDR054C, strain cdc34, hits give low values 0.976 | S. cerevisiae deletion strains, locus YDR226W, strain ADK1, hits give low values 0.982 | S. cerevisiae deletion strains, locus YDR477W, strain SNF1, hits give low values 0.932 | S. cerevisiae deletion strains, locus YER123W, strain YCK3, hits give low values 0.931 | S. cerevisiae deletion strains, locus YER133W, strain GLC7, hits give low values 0.922 | S. cerevisiae deletion strains, locus YFL009W, strain cdc4, hits give low values 0.98 | S. cerevisiae deletion strains, locus YFL029C, strain CAK1, hits give low values 0.982 | S. cerevisiae deletion strains, locus YFR003C, strain YPI1, hits give low values 0.985 | S. cerevisiae deletion strains, locus YFR019W, strain FAB1, hits give low values 0.993 | S. cerevisiae deletion strains, locus YFR028C, strain CDC14, hits give low values 0.986 | S. cerevisiae deletion strains, locus YGR040W, strain KSS1, hits give low values 0.939 | S. cerevisiae deletion strains, locus YGR052W, strain FMP48, hits give low values 0.954 | S. cerevisiae deletion strains, locus YGR092W, strain DBF2, hits give low values 0.922 | [2] 0.889 | S. cerevisiae deletion strains, locus YHR079C, strain IRE1, hits give low values 0.954 | S. cerevisiae deletion strains, locus YHR082C, strain KSP1, hits give low values 1.03 | S. cerevisiae deletion strains, locus YHR205W, strain SCH9, hits give low values 0.972 | S. cerevisiae deletion strains, locus YIL147C, strain SLN1, hits give low values 0.983 | S. cerevisiae deletion strains, locus YJL095W, strain BCK1, hits give low values 0.927 | S. cerevisiae deletion strains, locus YJL128C, strain PBS2, hits give low values 0.943 | S. cerevisiae deletion strains, locus YJL157C, strain FAR1, hits give low values 0.927 | S. cerevisiae deletion strains, locus YJR016C, strain ILV3, hits give low values 0.984 | S. cerevisiae deletion strains, locus YJR066W, strain TOR1 (second series), hits give low values 0.972 | S. cerevisiae deletion strains, locus YJR066W, strain TOR1, hits give low values 1.05 | S. cerevisiae deletion strains, locus YKL048C, strain ELM1, hits give low values 0.982 | S. cerevisiae deletion strains, locus YKL067W, strain YNK1, hits give low values 0.94 | S. cerevisiae deletion strains, locus YKL101W, strain HSL1, hits give low values 0.961 | S. cerevisiae deletion strains, locus YKL193C, strain SDS22, hits give low values 0.975 | S. cerevisiae deletion strains, locus YKL203C, strain TOR2, hits give low values 0.994 | S. cerevisiae deletion strains, locus YLR113W, strain HOG1, hits give low values 0.896 | S. cerevisiae deletion strains, locus YLR133W, strain CKI1, hits give low values 0.959 | S. cerevisiae deletion strains, locus YLR403W, strain SFP1, hits give low values 0.939 | S. cerevisiae deletion strains, locus YML070W, strain DAK1, hits give low values 0.942 | S. cerevisiae deletion strains, locus YMR001C, strain CDC5, hits give low values 0.984 | S. cerevisiae deletion strains, locus YMR205C, strain PFK2 (second series), hits give low values 0.957 | S. cerevisiae deletion strains, locus YMR277W, strain FCP1, hits give low values 0.983 | S. cerevisiae deletion strains, locus YNL006W, strain LST8, hits give low values 0.984 | S. cerevisiae deletion strains, locus YNL020C, strain ARK1, hits give low values 0.952 | S. cerevisiae deletion strains, locus YNL161W, strain CBK1, hits give low values 0.982 | S. cerevisiae deletion strains, locus YNL183C, strain NPR1, hits give low values 1.04 | S. cerevisiae deletion strains, locus YNL207W, strain RIO2, hits give low values 0.977 | S. cerevisiae deletion strains, locus YNL222W, strain SSU72, hits give low values 0.991 | S. cerevisiae deletion strains, locus YNL307C, strain MCK1 (second series), hits give low values 0.956 | S. cerevisiae deletion strains, locus YOL078W, strain AVO1, hits give low values 0.984 | S. cerevisiae deletion strains, locus YOL136C, strain PFK27, hits give low values 0.964 | S. cerevisiae deletion strains, locus YOR061W, strain CKA2, hits give low values 0.947 | S. cerevisiae deletion strains, locus YOR119C, strain RIO1, hits give low values 0.994 | S. cerevisiae deletion strains, locus YOR231W, strain MKK1, hits give low values 0.963 | S. cerevisiae deletion strains, locus YOR329C, strain SCD5, hits give low values 0.993 | S. cerevisiae deletion strains, locus YPL031C, strain PHO85, hits give low values 0.928 | S. cerevisiae deletion strains, locus YPL153C, strain RAD53, hits give low values 0.932 | S. cerevisiae deletion strains, locus YPL204W, strain HRR25, hits give low values 0.939 | S. cerevisiae deletion strains, locus YPL209C, strain IPL1, hits give low values 0.986 | S. cerevisiae deletion strains, locus YPL256C, strain CLN2, hits give low values 0.987 | S. cerevisiae deletion strains, locus YPR025C, strain CCL1, hits give low values 0.987 | S. cerevisiae deletion strains, locus YPR106W, strain ISR1, hits give low values 0.981 | S. cerevisiae deletion strains, locus YPR111W, strain DBF20, hits give low values 0.983 | S. cerevisiae deletion strains, strain NNK1, hits give low values 0.983 | S. cerevisiae deletion strains, strain TSCII, hits give low values 0.985

CCOC(=O)c1ccc2[nH]c(-c3ccccc3)cc(=O)c2c1
inactive: [3] 1.02 | [4] 1 | S. cerevisiae deletion strains, locus YCL061C, strain MRC1, hits give low values 1.01 | [1] 1.01 | [5] 1.01 | [6] 1.02 | [7] 1.01 | [8] 1.01 | [2] 1.02 | [9] 1 | [10] 1.01 | [11] 1.01 | [12] 0.994 | [13] 1.01 | [14] 1.04 | [15] 1.01 | [16] 1.03 | [17] 1.03 | [18] 0.997 | [19] 1.01 | [20] 0.997 | [21] 1.01 | [22] 1.04 | [23] 1 | [24] 1.04 | [25] 1.04 | [26] 1.11 | [27] 1.03 | [28] 1.09 | [29] 1.03

CCOC(=O)c1sc(-c2ccc(C)cc2)nc1O
active: [3] 0.182 | [4] 0.136 | [1] 0.267 | [5] 0.716 | [6] 0.195 | [7] 0.583 | [8] 0.122 | [2] 0.0748 | [9] 0.135 | [10] 0.107 | [11] 0.337 | [12] 0.174 | [13] 0.46 | [14] 0.409 | [15] 0.129 | [16] 0.228 | [17] 0.464 | [18] 0.345 | [19] 0.218 | [21] 0.301 | [22] 0.118 | [23] 0.313 | [24] 0.438 | [26] 0.659 | [27] 0.463 | [28] 0.368 | [29] 0.518

CN=c1nc(-c2ccccc2)n(-c2ccccc2)s1
inactive: [3] 0.969 | S. cerevisiae deletion strains, locus YAL040C, strain CLN3, hits give low values 0.983 | S. cerevisiae deletion strains, locus YCL061C, strain MRC1 (second series), hits give low values 0.984 | [6] 0.973 | S. cerevisiae deletion strains, locus YDR363W, strain ESC2, hits give low values 0.983 | S. cerevisiae deletion strains, locus YER002W, strain NOP16, hits give low values 0.982 | [30] 0.905 | S. cerevisiae deletion strains, locus YMR307W, strain GAS1, hits give low values 0.947 | [21] 0.905 | S. cerevisiae deletion strains, locus YNL175C, strain NOP13, hits give low values 0.978 | S. cerevisiae deletion strains, locus YNL197C, strain WHI3, hits give low values 0.99 | S. cerevisiae deletion strains, locus YNL224C, strain SQS1, hits give low values 0.987 | [23] 0.978 | S. cerevisiae deletion strains, locus YOR083W, strain WHI5 (second series), hits give low values 0.961 | [27] 0.982

CCOC(=O)c1nc(-c2ccccc2)sc1C(=O)OCC
inactive: [3] 1 | [4] 0.955 | [1] 0.999 | [5] 0.947 | [6] 1 | [7] 0.958 | [8] 0.973 | [30] 0.958 | [2] 0.735 | [9] 0.958 | [10] 0.947 | [11] 0.973 | [12] 0.907 | [13] 0.961 | [15] 0.968 | [16] 0.833 | [18] 0.921 | [19] 0.963 | [20] 0.977 | [21] 0.995 | [23] 0.981 | [24] 0.912 | [26] 0.979 | [27] 0.921 | [28] 0.741
active: [14] 0.716 | [17] 0.814 | [22] 0.766 | [25] 0.718
